Only some compounds are listed: those with a hit (about 16% of all), similar ones and a draw of the others.
TDP1 cell CPT – qHTS for Inhibitors of human tyrosyl-DNA phosphodiesterase 1 (TDP1): qHTS in cells in presence of CPT. chicken DT40 Tdp1-/-;hTDP1 cells + 20 nM CPT, ATP luminescence, 48 h. Potency, µM (highest dose often 46.2 µM), hits mostly inhibitors. 12% of 420,000 active; also: nearly all actives have a fitted effect of over 55% in size
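Chicken DT40 Tdp1-/- cells complemented with human TDP1, 400 cells/well, exposed to compounds plus 20 nM camptothecin for at least 48 h at 37 C; viability read as ATP content by CellTiter-Glo luminescence.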
TDP1 block – qHTS Assay for Inhibitors of Tyrosyl-DNA Phosphodiesterase (TDP1); recombinant TDP1, AlphaScreen DNA substrate cleavage; 0.28% of 350,000 active; AID 485290, 2010; Potency, µM (titrated, usually from 130 µM), actives largely listed as inhibitors; Tyrosyl-DNA phosphodiesterase 1 (Homo sapiens), Q9NUW8; also: nearly all actives have a fitted effect of over 40% in size
Target sequence (Q9NUW8 whole entry, looked up): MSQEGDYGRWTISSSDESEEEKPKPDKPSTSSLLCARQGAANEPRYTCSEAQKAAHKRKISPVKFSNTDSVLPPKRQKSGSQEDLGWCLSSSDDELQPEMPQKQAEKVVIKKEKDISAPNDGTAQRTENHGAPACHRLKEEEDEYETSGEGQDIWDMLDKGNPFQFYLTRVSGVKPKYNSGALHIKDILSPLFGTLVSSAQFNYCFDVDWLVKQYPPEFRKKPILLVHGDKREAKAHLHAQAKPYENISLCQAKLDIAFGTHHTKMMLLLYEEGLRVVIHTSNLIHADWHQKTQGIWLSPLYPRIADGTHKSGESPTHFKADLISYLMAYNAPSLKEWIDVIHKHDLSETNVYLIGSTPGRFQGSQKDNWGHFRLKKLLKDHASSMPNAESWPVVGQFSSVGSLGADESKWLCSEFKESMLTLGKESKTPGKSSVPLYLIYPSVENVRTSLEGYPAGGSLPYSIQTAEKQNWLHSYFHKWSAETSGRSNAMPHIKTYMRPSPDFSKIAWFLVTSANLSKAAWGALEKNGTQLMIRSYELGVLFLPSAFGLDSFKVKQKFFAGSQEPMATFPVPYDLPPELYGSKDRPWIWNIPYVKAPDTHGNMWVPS
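Recombinant human Tdp1 (E. coli-expressed, 1 nM final) preincubated with compounds 15 min at room temperature, then 5'-biotin/3'-phosphotyrosine-FITC DNA substrate (15 nM final) added for 5 min. AlphaScreen beads (10 ug/ml final) added 10 min; cleavage lowers signal.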
DT40 TDP1 no CPT – qHTS for Inhibitors of human tyrosyl-DNA phosphodiesterase 1 (TDP1): qHTS in cells in absence of CPT; DT40 Tdp1-/- hTDP1 cells, no CPT, ATP luminescence, 48 h; Potency, µM (titrated, usually from 46.2 µM), most hits filed as inhibitors; 15% of 420,000 active; AID 686978, 2013; also: nearly all actives have a fitted effect of over 55% in size
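DT40 Tdp1-/-;hTDP1 cells, no CPT (DMSO vehicle only), 400 cells/well; compounds pin-transferred; ≥48 hr, 37 °C; CellTiter-Glo 30 min RT dark, luminescence read.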
uPA surface inh – qHTS for Inhibitors of Cell Surface uPA Generation | 0.31% of 330,000 active | Potency, µM (doses to about 38.3 µM), hits mostly inhibitors | cell surface uPA generation assay, qHTS; active = well fitted inhibition curve with a large enough effect; inconclusive = small, poorly fitted or top-dose-only effect; inactive = no such curve, though single readings can be large or run the other way; tested in mouse RAW 264.7 cells; also: nearly all actives have a fitted effect of over 55% in size
miR-21 act – qHTS Assay for Modulators of miRNAs and/orActivators of miR-21. Potency, µM (highest dose often 38.3 µM), hits mostly activators. 340,000 tested, under 10 active. HeLa miR-21 FLuc reporter, luciferase, 48 h;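 also: miR-21 action dims this reporter so a rising signal means less miR-21 action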
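HeLa cells stably expressing CMV-driven firefly luciferase with a downstream miR-21 binding sequence, endogenously expressing miR-21, were treated with titrations (up to about 40uM final) for 48 hours at 37 degree Celsius. Luciferase luminescence was read after lysis.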
A number is an active result; - = inactive; ? = inconclusive; . = not tested or not shown; ! = repeats disagree; [ ] = remark or other dose. Unless noted, calls follow the shape of the dose curve; as a rule, active = well fitted curve in the direction sought with a large enough effect; inconclusive = small, poorly fitted or top-dose-only effect, or another doubt; inactive = no such curve, though single readings can be large; an effect the other way counts as inactive or inconclusive.

SMILES	TDP1 cell CPT	TDP1 block	DT40 TDP1 no CPT	uPA surface inh	miR-21 act
C=CCNc1nc(NCCOC)c2sc(-c3ccccc3)cc2n1	?	.	13µM	.	.
CCOC(=O)c1ccc(N2C(=O)c3n[nH]c(C)c3C2c2ccco2)cc1 (stereo not drawn)	-	-	-	-	-
O=C(Nc1nc2c(s1)CCCC2)c1ccc2ncsc2c1	16µM	-	?	?	-
O=C(CNc1cccc(S(=O)(=O)N2CCCC2)c1)Nc1cccc(C(F)(F)F)c1	10µM	-	12µM	-	.
COc1ccc(NC(=O)c2sc3nc4c(c(-c5ccc(OC)cc5)c3c2N)C(=O)CC(C)(C)C4)cc1	23.1µM	.	13µM	.	-
CN(CC(=O)Nc1cccc(F)c1)C(=O)CN1C(=O)NC2(CCCCC2)C1=O	?	.	20.6µM	-	.
COCCNc1nc(Nc2ccc(C)cc2C)c2sc(-c3ccccc3)cc2n1	26µM	.	18µM	.	.
Clc1cccc(Cl)c1/C=N/Nc1c(Cl)cncc1Cl	2.06µM	-	3.26µM	-	-
CN(C)S(=O)(=O)c1cc(NC(=O)COC(=O)c2ccc3c(c2)OCO3)ccc1Cl	-	-	-	-	-
CCOc1ccc(NC(=S)NC23CC4CC(CC(C4)C2)C3)cc1	?	.	?	-	-
O=C(c1ccccc1)N1CCN(C(=O)c2nn3c(C(F)(F)F)cc(-c4ccco4)nc3c2Cl)CC1	-	.	?	-	-
CCOC(=O)C(=O)N(C)c1c(CC)nc2c(OCc3ccc(OC(F)F)cc3)cccn12	?	.	-	.	.
COc1ccc(Cn2c(CO)cnc2SCc2ccc(C)cc2)cc1	18µM	-	?	.	-
O=C(Cn1ncc2c3ccccc3n(Cc3ccc(Cl)cc3)c2c1=O)NC1CCCCCC1	-	-	-	.	-
CCCOc1ccc(S(=O)(=O)N2C(=O)CC(=O)N(Cc3ccc(OCC)cc3)C2=O)cc1	-	-	-	-	-
Cc1ccc(-c2nn(CC(=O)NC3CCCC3)c3c2cnc2ccccc23)cc1	-	-	-	.	-
O=C1[C@H]2[C@@H](c3ccc(C(F)(F)F)cc3)N[C@]3(CCCN(Cc4ccccc4)C3=O)[C@H]2C(=O)N1Cc1ccccc1	23µM	.	23µM	.	.
CC(=O)N1CCC(C(=O)Nc2ccc(S(=O)(=O)NCCc3ccccc3)cc2)CC1	-	.	-	-	-
CSc1ccc(/C=N/NC(=O)c2ccc(C)c(C)c2)cc1	?	-	23.1µM	-	-
Cc1ccccc1Nc1nc(NCc2ccco2)c2ccccc2n1	5.8µM	-	3.7µM	?	-
Cc1cc(C(=O)Nc2ccccc2)c2ccccc2n1	-	-	-	-	-
COc1cc(OC)cc(C(=O)NC(C(=O)O)C23CC4CC(CC(C4)C2)C3)c1 (stereo not drawn)	-	-	-	-	-
CCCCN(CC)CCNC(=O)c1cc2c(=O)[nH]c3ccccc3c2n1C	15µM!	-	16µM!	-	-
c1ccc(-n2ncc3c(N4CCN(c5ccccn5)CC4)nc(N4CCCCC4)nc32)cc1	.	-	.	.	-
Cc1ccc(CCNC(=O)c2sc3ncccc3c2-n2c(C)ccc2C)cc1	11.6µM	-	6.51µM	.	-
SMILES	TDP1 cell CPT	TDP1 block	DT40 TDP1 no CPT	uPA surface inh	miR-21 act
CCCCS(=O)CC(O)CSc1nc(-c2ccc(OC)cc2)cc(-c2ccccc2)c1C#N (stereo not drawn)	?	-[2.28 µM]	-	.	-
CC(=O)c1cccc(OCC(=O)Nc2cccc(C(=O)Nc3c(C)n(C)n(-c4ccccc4)c3=O)c2)c1	13µM	-	?	-	.
Cn1nc(C(=O)N2CCN(S(=O)(=O)/C=C/c3ccccc3)CC2)c2ccccc2c1=O	-	-	?	-	-
Cc1cccc(C(=O)NNC(=O)c2ccc(Cl)cc2)c1O	?	-	21µM	-	-
CN1CCN(c2nc(-c3cccnc3)nc3scc(-c4ccccc4)c23)CC1	?	-	23µM	-	-
COc1cc(-c2nc(-c3ccccc3)c(-c3ccc(F)cc3)[nH]2)cc2c1OCO2	?	-	?	-	-
O=[N+]([O-])c1c(C(Cl)Cl)nn(-c2ccccc2)c1N1CCOCC1	?	-	-	-	-
CS(=O)(=O)N1CCN(C(=O)c2ccccc2F)CC1	-	-	-	-	-
CCOc1ccc(NC(=O)CN(C)C(=O)c2cn3ccccc3n2)cc1OCC	-	.	-	-	.
CCN(CC)S(=O)(=O)c1ccc(C(=O)N2CCN(C(=O)c3ccco3)CC2)cc1	-	-	-	-	.
O=C1[C@H]2[C@@H](c3ccc(F)cc3)N3C(=O)N(c4cccc(Cl)c4)C(=O)[C@@]3(Cc3ccccc3)[C@H]2C(=O)N1C1CCCCC1	?	-	?	-	.
Cc1cccc(C)c1NC(=O)COc1ccc2c(C)c(Cc3ccccc3)c(=O)oc2c1	?	-	11.6µM	-	-
CCOC(=O)c1sc2nc3c(SCCC#N)cc(C(=O)c4cc(F)ccc4O)cn3c(=O)c2c1C	?	-	?	-	-
O=C(c1ccc(S(=O)(=O)N2CCCCCC2)cc1)N1CCN(Cc2ccccc2)CC1	-	-	-	-	.
